TRPML1 blocker = inhibitors of human TRPML1 channel | 390,000 compounds, 0.02% hits | Q9GZU1 | AID 624415 | TRPML1-inducible cells, Ca2+ dye fluorescence, FDSS; stronger effect = lower value; inhibition of EC80 agonist-evoked calcium signal | activity change, negative = inhibition, % (concentration not given with the values); in the data active = activity change below about -50%; inconclusive = between about -30% and that limit;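 also: stimulus is agonist 54-4 at its EC80 concentration; % is scaled to controls: 0 for no effect and ±100 for the full control effect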
Target sequence (Q9GZU1 whole entry, looked up): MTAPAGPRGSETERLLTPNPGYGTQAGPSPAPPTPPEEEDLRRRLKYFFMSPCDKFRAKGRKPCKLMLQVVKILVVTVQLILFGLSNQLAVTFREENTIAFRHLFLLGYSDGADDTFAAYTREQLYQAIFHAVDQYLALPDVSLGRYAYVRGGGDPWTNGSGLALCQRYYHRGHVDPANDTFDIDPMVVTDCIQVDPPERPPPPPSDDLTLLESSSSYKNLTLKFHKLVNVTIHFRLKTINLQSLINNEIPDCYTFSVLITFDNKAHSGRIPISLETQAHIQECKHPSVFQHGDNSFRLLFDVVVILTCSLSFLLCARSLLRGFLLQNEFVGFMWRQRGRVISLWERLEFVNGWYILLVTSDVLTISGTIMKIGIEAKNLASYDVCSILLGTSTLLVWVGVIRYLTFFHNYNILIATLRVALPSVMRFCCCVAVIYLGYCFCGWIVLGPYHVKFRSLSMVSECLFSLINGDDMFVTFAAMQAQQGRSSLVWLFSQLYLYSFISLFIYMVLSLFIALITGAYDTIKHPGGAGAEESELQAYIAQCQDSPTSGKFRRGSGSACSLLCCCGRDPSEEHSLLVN
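TRPML1-DL cells, Tet-induced overnight (~16 h, 37 °C) at 1,500 cells/well, were loaded with Ca8 no-wash dye plus quencher for 45-90 min at room temperature. Compounds were pinned during FDSS kinetic reading; agonist 54-4 at EC80 (4 uM final) then added.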
TRPV1 ag = agonists of human vanilloid receptor 1 (TRPV1); Q8NER1; TRPV1-expressing cells, Fluo-8 calcium influx, agonist mode; activation, % at 8.33 µM; 320,000 compounds, 0.19% hits; AID 540275; in the data active = activation above about 80%; inconclusive = between about 30% and that limit; also: 0% is about no effect
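Fluo-8 calcium influx in TRPV1-expressing cells, kinetic read (ex 480/em 520 nm). Compound added and read 3 min for agonist activity, followed by capsaicin at EC20 final and 2 min further read for enhancement.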
USP1 inh = inhibitors of human USP1/UAF1 deubiquitinase. O94782. 390,000 compounds, 0.23% hits. Potency, µM (titrated, usually from 57.1 µM), inactives show top-dose activity change, negative = inhibition, usual class: inhibitors. recombinant USP1/UAF1, Ub-Rhodamine cleavage fluorescence; active = well fitted inhibition curve with a large enough effect; inconclusive = small, poorly fitted or top-dose-only effect; inactive = no such curve, though single readings can be large or run the other way; also: potency is read from the fitted curve at half-maximal effect; % is scaled to controls: 0 for no effect and ±100 for the full control effect; nearly all actives have a fitted effect of over 60% in size
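In this screen, compounds sit with the deubiquitinase complex (1nM) for 15 min at room temperature before Ub-Rho is added at 150nM final. Fluorescence rise is then followed for 6 reads every 60 seconds.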
TRPML1 agonist = human mucolipin-1 channel agonism; Q9GZU1; TRPML1-expressing cells, Ca2+ dye fluorescence, FDSS; activation, % (no concentration beside the values); 410,000 compounds, 0.12% hits; in the data active = activation above about 50%; inconclusive = mostly about 30% to 49%; also: 0% is about no effect
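Cells: TRPML1-DL, 1X Tet inducer, ~16 h at 37 degrees C/5% CO2. Dye: ABD Ca8 no-wash + quencher, 45-90 min RT. Read: 10 s baseline, compound add, 110 s agonist phase; 54-4 EC80 (4uM final), 110 s antagonist phase.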
TRPV1 potentiator = human TRPV1 potentiation; Q8NER1; TRPV1-expressing cells, Fluo-8 calcium influx, capsaicin EC20 potentiation; potentiation, % at 8.33 µM; 320,000 compounds, 0.02% hits; in the data active = potentiation above about 80%; inconclusive = between about 30% and that limit; also: 0% is about no effect
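Cells expressing TRPV1 were dye-loaded with Fluo-8 and read kinetically: 10 s baseline, 3 min after compound (agonist portion), then 2 min after EC20 capsaicin (allosteric enhancer portion). Calcium-bound dye fluorescence at 480/520 nm.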
Starred values were filed as active, the others as inactive; u = inconclusive; x = no result given. In the library only some 0.4% were active in any assay of this set; here they are far more common.

SMILES	TRPML1 blocker	TRPV1 ag	USP1 inh	TRPML1 agonist	TRPV1 potentiator
Cc1cc(F)c(F)c(C(=O)N2CCCCC2C)c1Cl (stereo not given)	6	16	-17%	0	-27
CCOC(=O)c1c2c(n(C)c1C)C(=O)C(=O)c1ccc(Br)cc1-2	-15	x	u	0	x
CC(C)CSC1=NSC2=NC(=O)/C(=C\c3coc4ccccc4c3=O)C(=N)N12	-1	24	4.5µM*	u	6
Cc1ccccc1NC(=O)Nc1nnc(N(C)Cc2ccccc2)s1	20	x	-15%	1	x
COc1cc(N=C2C(=O)N3c4c(cccc42)C(C)=CC3(C)C)cc(OC)c1	-14	-4	-16%	0	3
CC(=O)Nc1ccc(Nc2ncnc3c2cnn3-c2ccc(C)cc2C)cc1	-10	87*	1%	-1	-17
c1ccc(Nc2ncnc3c2oc2ccccc23)cc1	-2	81*	-9%	0	-5
Cc1ccn2c(NCc3ccccc3)c(-c3cccc(SC4CCCCC4)c3)nc2c1	31	x	u	-1	x
COc1ccc(S(=O)(=O)N2CCCC(C(=O)NCCC(C)C)C2)cc1 (stereo not given)	21	3	3%	-1	5
COc1ccc(/C=C/c2nc(C#N)c(N3CCC(C(N)=O)CC3)o2)cc1OC	-3	x	-11%	-1	x
CCOc1ccccc1OCCCC(=O)Nc1ccc(S(=O)(=O)Nc2cc(C)nc(C)n2)cc1	31	x	-21%	-1	x
COc1cc2c3nnc(-c4ccc(F)cc4)c-3cn(Cc3ccccc3)c2cc1OC	3	-3	32µM*	-1	-2
CC(C)(C)C(=O)[C@@H]1[C@@H]2C(=O)N(C3CCCCC3)C(=O)[C@@H]2[C@H]2c3ccccc3C=CN12	-6	28	25µM*	0	-8
CCOC(=O)c1ccc(NC(=O)N2CCN(c3ccccn3)CC2)cc1	0	-1	-13%	0	-12
O=C(NCCC1=CCCCC1)c1ccc(Cl)c(S(=O)(=O)N2CCOCC2)c1	10	82*	0%	0	-13
O=C1S/C(=C/c2ccc(N3CCOCC3)o2)C(=O)N1Cc1ccc(F)cc1	-14	u	14µM*	20	-8
COc1ccc2c(c1)Cc1sc(NC(=O)c3cccc(C)c3)nc1-2	2	x	35µM*	4	x
COCCNC(=O)C1(C)CCN(C(=O)c2oc3ccccc3c2C)C1 (stereo not given)	x	x	x	-1	x
O=C(CCSc1ccc(Cl)cc1)NCc1ccncc1	-4	86*	-17%	0	-24
O=C(N/N=C/c1c(O)n(-c2ccccc2Cl)c(=O)c2ccccc12)c1cccnc1	8	8	u	9	u
Cc1nn(C)c(C(=O)Nc2ccc(S(=O)(=O)NC34CC5CC(CC(C5)C3)C4)cc2)c1Br	8	2	-13%	-1	81*
Oc1[nH]c2ccccc2c1N=Nc1ccccc1	16	8	28µM*	1	-12
CCc1ccc2[nH]c(=O)c(CN(Cc3ccccc3OC)C(=O)Nc3ccccc3OC)cc2c1	-11	5	-8%	2	-8
Cc1c(Cl)cccc1N1CC(C)(C)C1=O	-17	-3	-9%	52*	10
Cc1cc(/C=C2\C(=N)N3N=C(c4ccco4)SC3=NC2=O)c(C)n1Cc1ccccc1	-13	12	u	0	-5
SMILES	TRPML1 blocker	TRPV1 ag	USP1 inh	TRPML1 agonist	TRPV1 potentiator
COc1ccc(C(=O)NC2CCCCCC2)cc1OC1CCN(C(C)=O)CC1	42	1	-13%	-1	0
COCCN1C(=O)/C(=C/c2ccc(N3CCCC3)cc2)SC1=S	-11	17	5µM*	60*	-5
COc1cccc(CNC(=S)Nc2cccc(Cl)c2C)c1	9	87*	-4%	2	-26
CCCCn1nnnc1C(c1cc2ccccc2o1)N1CCN(c2c(C)cccc2C)CC1 (stereo not given)	x	x	x	1	x
COc1ccc(C2C(C(C)=O)=C(C)N=c3s/c(=C\c4cc(C)n(C)c4C)c(=O)n32)c(OC)c1 (stereo not given)	10	u	18µM*	29	-11
Oc1[nH]c2ccccc2c1N=Nc1ccc(F)cc1	13	2	u	9	1
CC(=O)c1ccc(N2CCN(C(=O)Nc3ccc(Cl)cc3)CC2)cc1	12	84*	-1%	-2	-18
CN(C)c1ccc(/C=C/C(=O)c2ccc3c(c2)OCO3)cc1	-14	u	25µM*	84*	0

Compound activity: PubChem BioAssay, National Center for Advancing Translational Sciences (NCATS)
